Source: PubChem BioAssay (National Center for Advancing Translational Sciences (NCATS))
Pf growth 96h – P. falciparum growth inhibition at 96 hour, primary screen for plastid delayed-death inhibitors; P. falciparum luciferase reporter growth, 96 h; Potency, µM (highest dose often 28.7 µM), inactives show top-dose activity change, negative = inhibition, usual class: inhibitors; hit rate 6.9% among 320,000; AID 504834; also: potency is read from the fitted curve at half-maximal effect; % is scaled to controls: 0 for no effect and ±100 for the full control effect
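Cell-based qHTS: luciferase-tagged P. falciparum in erythrocytes (2% hematocrit, 0.05% parasitemia final) incubated with compounds for 96 hours, 37 C, 5% CO2; luciferase detection reagent then added and luminescence measured.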
SARS PLpro yeast – SARS-CoV PLP inhibition in yeast. hit rate 0.19% among 330,000. Potency, µM (doses to about 32.9 µM), for inactives: at the highest dose activity, positive = growth rescue, usual class: activators. AID 485353. S. cerevisiae expressing SARS-CoV PLpro, growth rescue; calls by dose curve; also: potency is read from the fitted curve at half-maximal effect; 0% is about no effect; nearly all actives have a fitted effect of over 55% in size
Pf growth 48h – inhibits P. falciparum growth in the first generation, 48 h; hit rate 5.9% among 310,000; P. falciparum luciferase growth in erythrocytes, 48 h; AID 504832; Potency, µM (titrated, usually from 28.7 µM), for inactives: at the highest dose activity change, negative = inhibition, usual class: inhibitors; also: potency is read from the fitted curve at half-maximal effect; % is scaled to controls: 0 for no effect and ±100 for the full control effect
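Growth was read as firefly luciferase luminescence after a 48 h, 37 C, 5% CO2 exposure of compounds to reporter-bearing P. falciparum cultures (0.1% parasitemia, 2% hematocrit final) in Albumax-supplemented RPMI 1640.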
Shiga toxin inh – blocks Shiga toxin action in Vero cells; Vero cells, Shiga toxin protein synthesis inhibition reporter; hit rate 9.2% among 290,000; inhibition, % at 38.7 µM; in the data active = inhibition mostly above about 28%, no sharp cut-off; inactive = mostly below about 43%; also: 0% is about no effect
CHX counter – counter-screen hit for Shiga toxin inhibitors, cycloheximide; cell reporter, cycloheximide protein synthesis inhibition counterscreen; max response, %; hit rate 12% among 300,000; AID 2314; in the data active = max response mostly above about 13%, no sharp cut-off; inactive = mostly below about 14%; also: read at 38.3 µM for the half of the compounds with a filed dose; 0% is about no effect
NS1 inh – blocks influenza NS1 protein function; Potency, µM (series often up to 46.1 µM), inactives show at the highest dose activity, positive = more growth; hit rate 0.4% among 270,000; calls by dose curve; also: potency is read from the fitted curve at half-maximal effect; actives are rising curves; nearly all actives have a fitted effect of over 50% in size
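Read-out: OD600 growth recovery of NS1-expressing budding yeast. Cells grown overnight at 30C in -URA glucose medium, washed, resuspended and diluted 1:100 in 2% galactose assay medium, pH 6.0. Same strain lacking NS1 served as positive control.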
Numbers without * were called inactive; ? = inconclusive; · = no result given; + = active, no number; [ ] = another dose, or the depositor's remark. Most compounds without a hit are left out; they make up all but 21% or so of the library. Unless noted, calls follow the shape of the dose curve; as a rule, active = well fitted inhibition curve with a large enough effect; inconclusive = small, poorly fitted or top-dose-only effect, or another doubt; inactive = no such curve, though single readings can be large or run the other way.

SMILES	Pf growth 96h	SARS PLpro yeast	Pf growth 48h	Shiga toxin inh	CHX counter	NS1 inh
CC(NS(=O)(=O)c1ccccc1)C(c1cccs1)N1CCN(c2ccccc2)CC1 (centres undefined)	8.3µM*	0%	?	-2	-1	-62%
O=C(Nc1ccc(NS(=O)(=O)c2ccccc2)cc1)c1ccccc1	-33%	0%	10%	-7	-2	9%
CCOc1cc(N2CCOCC2)c(OCC)cc1NC(=O)c1ccc(C)cc1	-25%	2%	?	-18	11	·
Cc1cc(C)c2[nH]c(=O)c(CN(CC3CCCO3)C(=S)Nc3ccccc3)cc2c1 (centres undefined)	-5%	23%	-9%	-7	-1	7%
O=C(NCCCc1ccccc1)N1CCOCC1	2%	-1%	13%	-8	-3	2%
O=C(NNC(=S)NCc1ccc(Cl)cc1)c1ccc2c(c1)OCO2	?	-1%	14%	-4	-4	-1%
O=C(Nc1cccc(C(=O)Nc2ccc(F)cc2F)c1)c1ccccc1	-15%	-3%	24%	11	11	-2%
CN1CCN(/N=C/c2nc(-c3ccccc3Cl)n3ccccc23)CC1	?	1%	?	-12	-2	15%
Nc1cc(N)nc(SCCc2ccccc2)n1	-33%	-14%	10%	26	16*	-20%
O=C(O)c1cccc(NC2=C(N3CCOCC3)C(=O)c3ccccc3C2=O)c1	32%	-1%	7%	49	9	0%
CCCc1cc(N2CCN(C(=O)c3ccco3)CC2)n2c(nc3ccccc32)c1C#N	·	-3%	12µM*	18	8	-5%
CC1CCN(c2oc(-c3ccc(F)cc3)nc2C#N)CC1	24%	-3%	51%	62*	41*	-11%
O=C(CSc1nnc2ccccn12)N1CCc2ccccc21	202%	-7%	218%	62*	20*	·
C[N+]12CCCC[C@@H]1CCC(=C(c1cccs1)c1cccs1)C2 (some centres undefined)	-9%	·	4.3µM*	·	·	·
CCOC(CNC(=O)c1ccc2c(c1)ncn2-c1ccccc1OC)OCC	5%	1%	?	-3	-2	0%
CCOC(=O)c1cc(-c2ccccc2)sc1NC(=O)CC	2.3µM*	-5%	5.2µM*	-9	-1	-11%
CN1CCN(C2CC(=O)N(c3ccc4c(c3)OCCO4)C2=O)CC1 (centres undefined)	17%	0%	·	54	34*	-5%
O=C1c2cccnc2C(=O)N1Cc1ccc(Cl)cc1	1.7µM*	-1%	1%	26	1	-21%
COc1ccc(C(=O)NC(=O)Nc2cc(C)ccn2)cc1	·	-3%	235%	77*	34*	-22%
Cc1cc(Oc2ccc(C(C)(C)C)cc2)nc(N2CCOCC2)n1	10µM*	7%	·	-5	-4	-4%
O=C(CN1CCN(S(=O)(=O)c2ccc(F)cc2)CC1)c1ccc(O)c(O)c1	0%	3%	-30%	-3	11	·
O=C(CSc1ccccc1)Nc1nnc(C2CC2)s1	-13%	1%	7%	0	-1	2%
O=C(COc1ccccc1Cl)N1CCNC1=O	-12%	0%	?	·	·	·
CCCC(=O)Nc1sc(C)c(C)c1C(=O)Nc1cccc(C)c1	17%	-1%	?	10	-3	0%
CC(C)CC(=O)Nc1nc2ccc(S(C)(=O)=O)cc2s1	?	-1%	-11%	67*	17*	4%
SMILES	Pf growth 96h	SARS PLpro yeast	Pf growth 48h	Shiga toxin inh	CHX counter	NS1 inh
O=c1cc(-c2cccc([N+](=O)[O-])c2)[nH][nH]1	-12%	17%	-20%	9	-4	?
Cc1ccc(C(=O)N/C(N)=N/c2nc3ccccc3o2)cc1	7%	5%	·	23	10	-1%
Cc1ccc(C(=O)CSc2nnc(-c3ccccc3N)n2C)cc1	16%	4%	-2%	94*	65*	-2%
CC(=O)c1ccc(OCCCC(=O)Nc2cccc(S(=O)(=O)N3CCCCC3)c2)cc1	?	-1%	13µM*	·	·	·
Cn1nnc2cc(C(=O)Nc3ccccc3)ccc21	-4%	1%	151%	32	16*	8%
COC(=O)NC(NC(=S)Nc1ccc([N+](=O)[O-])cc1)C(Cl)(Cl)Cl (centres undefined)	-6%	-10%	12µM*	-5	-3	-23%
CC(=O)N1CCN(c2ccnc3cc(Cl)ccc23)CC1	12µM*	-1%	?	-6	-1	-8%
COc1ccccc1NC(=O)c1ccccc1C(=O)Nc1ccccc1OC	-2%	-9%	13%	-2	-3	2%
CN(CC(=O)Nc1ccc(Cl)c(C(F)(F)F)c1)C(=O)CCCNC(=O)c1ccc(Cl)cc1	43%	-4%	48%	·	·	·
Nc1nccc(/C=C/c2c(F)cccc2Cl)n1	44%	0%	39%	68*	28*	-8%
CCOc1ccc(/C(O)=C2/C(=O)C(=O)N(c3ccccn3)C2c2ccc(F)cc2)c(C)c1 (centres undefined)	27%	-1%	3%	1	-1	10%
CCOC(=O)c1c(C)nn(-c2ccc(NC(=O)c3c(C)noc3C)cc2)c1C	-6%	0%	-6%	-10	-4	-2%
O=S(=O)(NCCc1ccccc1)c1ccc(Cl)nc1	25%	-14%	4%	-5	-3	3%
CC(C)c1ccc(OCC(=O)NCCO)cc1	13%	1%	148%	93*	53*	-2%
COc1ccc(-c2ccc(OC)c(C3C4C=CCCC4(C)C(=O)N3Cc3ccccc3)c2)cc1 (centres undefined)	·	·	·	-3	6	·
O=c1[nH]c(-c2ccco2)nc2sc3c(c12)CCCC3	357%	-54%	321%	91*	51*	-26%
COc1cc(OC)cc(N(C(=O)c2ccco2)C(C(=O)NC2CCCC2)c2ccc(N(C)C)cc2)c1 (centres undefined)	?	2%	12µM*	-11	1	-8%
O=C(Nc1ccccc1C(F)(F)F)c1ncn[nH]1	78%	4%	0%	20	5	-2%
CN(C)CCNS(=O)(=O)c1ccc(N2CCN(c3ccc(F)cc3)CC2)c([N+](=O)[O-])c1	?	5%	12µM*	-11	0	-15%
